From PubChem BioAssay (EPA / NIEHS)
Records with an inconclusive call do not appear. Activity calls are given as the source filed them. Rule for the calls: active = hit-call score of the fitted dose curve at least 0.9, where 1 is the maximum; inconclusive = response in the unintended direction; inactive = score below 0.9.

test system: not listed separately; test: ATG_GAL4_TRANS: Attagene TRANS-FACTORIAL HepG2 Assay for GAL4 (Internal Marker) (AID 2282976); conditions: HepG2 Attagene TRANS GAL4 internal marker reporter
How it was run: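 First, HepG2 cells were transfected with reporter units under GAL4-UAS control. Next, they were treated with chemical for 24 h. Finally, RNA was reverse-transcribed, PCR-amplified, FAM-labelled and resolved by capillary electrophoresis, with induction scored against DMSO.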

outcome, inactive:
CNC(=C[N+](=O)[O-])NCCSCc1csc(CN(C)C)n1
O=C(O)/C=C/C(=O)O
CCO[Si](CCCN)(OCC)OCC
CCCCCCC1CCC(=O)O1 (stereo unspecified)
O=[N+]([O-])c1ccccc1C(F)(F)F
CCC(=O)OCc1ccc(OC)cc1
CCCCCC1CCCC(=O)O1 (stereo unspecified)
Cc1cc2nc3c(=O)[nH]c(=O)nc-3n(C[C@H](O)[C@H](O)[C@H](O)CO)c2cc1C
Cc1cc(-n2nc3ccc(Cl)cc3n2)c(O)c(C(C)(C)C)c1
CCCCCCC1CCCC(=O)O1 (stereo unspecified)
CC(=O)CCc1ccccc1
CC[N+](CC)(CC(=O)Nc1c(C)cccc1C)Cc1ccccc1 (tested in a mixture with another compound)

target: Estrogen-related receptor gamma (Homo sapiens) (UniProt P62508); test: ATG_ERRg_TRANS: Attagene TRANS-FACTORIAL HepG2 Assay for human Estrogen-Related Receptor gamma (ERRg) (AID 2282977); conditions: HepG2 Attagene TRANS reporter, ERRg transactivation;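 note: hits increase reporter signal over DMSO so potencies reflect activators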
How it was run: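 Exogenous NR-Gal4 chimera activity was assessed in HepG2 cells bearing transfected GAL4-UAS reporters. After 24 h dosing, total RNA underwent RT-PCR, fluorescent primer extension and HpaI digestion before capillary electrophoresis, with gain of signal scored against DMSO.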

Sequence of Estrogen-related receptor gamma (Homo sapiens) (P62508 whole entry, looked up, the tested form may be a part): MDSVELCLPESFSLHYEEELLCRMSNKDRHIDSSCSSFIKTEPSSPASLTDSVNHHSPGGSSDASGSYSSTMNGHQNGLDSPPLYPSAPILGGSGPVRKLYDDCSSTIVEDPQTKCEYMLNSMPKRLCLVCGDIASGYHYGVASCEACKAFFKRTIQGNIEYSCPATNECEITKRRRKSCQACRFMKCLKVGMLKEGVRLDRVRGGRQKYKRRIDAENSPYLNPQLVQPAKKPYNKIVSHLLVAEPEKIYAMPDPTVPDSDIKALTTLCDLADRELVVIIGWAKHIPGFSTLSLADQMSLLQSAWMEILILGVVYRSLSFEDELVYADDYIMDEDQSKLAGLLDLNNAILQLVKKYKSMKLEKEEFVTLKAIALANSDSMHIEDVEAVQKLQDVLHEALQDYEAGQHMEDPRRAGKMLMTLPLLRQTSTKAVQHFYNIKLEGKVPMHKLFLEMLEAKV

outcome, inactive:
O=S(=O)(O)c1cccc2ccccc12
CN1CCCC1
CCO[Si](CCCN)(OCC)OCC
O=[N+]([O-])c1ccccc1C(F)(F)F
CCCCCC1CCCC(=O)O1 (stereo unspecified)
Cc1cc(-n2nc3ccc(Cl)cc3n2)c(O)c(C(C)(C)C)c1
NC(=O)c1ccc(N)cc1
CC(C)=CCOC(=O)c1ccccc1
CN(C)c1ccc(C(c2ccccc2)c2ccc(N(C)C)cc2)cc1

target: Glucocorticoid receptor (Homo sapiens) (UniProt P04150); test: ATG_GR_TRANS: Attagene TRANS-FACTORIAL HepG2 Assay for human Glucocorticoid Receptor (GR) (AID 2282978); conditions: HepG2 Attagene TRANS GR reporter, mRNA transcription;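 note: activators score as hits since higher reporter transcript over DMSO is fitted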
How it was run: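 Measurement of GAL4-UAS-driven reporter mRNA in human HepG2 liver cells 24 h post-dosing, using RT-PCR with fluorescent labelling and capillary electrophoresis; the transfected constructs report exogenous NR-GAL4 chimera activity, fitted upward against DMSO.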

Sequence of Glucocorticoid receptor (Homo sapiens) (P04150 whole entry, looked up, the tested form may be a part): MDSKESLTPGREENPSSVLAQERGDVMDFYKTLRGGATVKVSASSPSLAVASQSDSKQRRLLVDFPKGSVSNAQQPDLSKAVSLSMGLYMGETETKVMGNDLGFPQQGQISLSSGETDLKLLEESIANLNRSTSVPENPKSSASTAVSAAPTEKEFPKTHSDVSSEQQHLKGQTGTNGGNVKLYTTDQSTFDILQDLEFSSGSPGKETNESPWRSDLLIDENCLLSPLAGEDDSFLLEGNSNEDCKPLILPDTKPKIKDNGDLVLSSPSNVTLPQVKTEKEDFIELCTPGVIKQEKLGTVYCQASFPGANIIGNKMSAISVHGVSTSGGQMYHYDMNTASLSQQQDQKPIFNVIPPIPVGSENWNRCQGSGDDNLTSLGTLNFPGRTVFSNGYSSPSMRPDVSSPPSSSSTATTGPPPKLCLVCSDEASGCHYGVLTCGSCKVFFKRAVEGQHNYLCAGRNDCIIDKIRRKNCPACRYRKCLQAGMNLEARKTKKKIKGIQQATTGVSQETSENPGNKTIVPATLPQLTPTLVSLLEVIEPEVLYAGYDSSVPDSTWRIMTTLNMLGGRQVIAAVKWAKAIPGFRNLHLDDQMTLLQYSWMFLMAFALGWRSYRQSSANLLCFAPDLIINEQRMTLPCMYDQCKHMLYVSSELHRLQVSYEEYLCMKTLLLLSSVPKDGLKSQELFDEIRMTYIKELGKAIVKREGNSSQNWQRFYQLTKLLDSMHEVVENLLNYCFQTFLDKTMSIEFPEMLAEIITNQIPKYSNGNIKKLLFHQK

outcome, inactive:
O=C1CCCCCCCCCCCCCC1
CCCC(=O)OC/C=C(\C)CCC=C(C)C
CCCCCCC(O)CCCCCCCCCCC(=O)OC (stereo unspecified)
O=C(O)/C=C/C(=O)O
CCO[Si](CCCN)(OCC)OCC
CCC(=O)OCc1ccc(OC)cc1
CCC(C)=NO
CCCCCC1CCCC(=O)O1 (stereo unspecified)
Cc1cc(-n2nc3ccc(Cl)cc3n2)c(O)c(C(C)(C)C)c1
O=C(OCc1ccccc1)c1ccccc1
CCCCCCC1CCCC(=O)O1 (stereo unspecified)
c1ccc(CNc2ncnc3nc[nH]c23)cc1
CC(=O)Nc1c(I)c(NC(C)=O)c(I)c(C(=O)O)c1I
CC(C)=CCOC(=O)c1ccccc1
c1ccc2c(c1)Oc1ccccc1S2
CCCCCC[C@@H](O)C/C=C\CCCCCCCC(=O)O

AC50, active:
CC(C)(C)NC(=O)[C@@H]1CN(Cc2cccnc2)CCN1C[C@@H](O)C[C@@H](Cc1ccccc1)C(=O)N[C@H]1c2ccccc2C[C@H]1O 13.4 µM

target: Bile acid receptor (Homo sapiens) (UniProt Q96RI1); test: ATG_FXR_TRANS: Attagene TRANS-FACTORIAL HepG2 Assay for Farnesoid X Receptor (FXR) (AID 2282979); conditions: HepG2 Attagene TRANS FXR-GAL4 reporter transcription;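 note: hits raise reporter mRNA above DMSO so AC50 marks FXR activation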
How it was run: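 Transient transfection of HepG2 with multiplexed GAL4-UAS reporter units; exogenous FXR-GAL4 chimera. Dose 24 h → TriZol RNA → oligo(dT) RT → PCR, 6-FAM primer extension, HpaI cut → CE. Gain vs DMSO.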

Sequence of Bile acid receptor (Homo sapiens) (Q96RI1 whole entry, looked up, the tested form may be a part): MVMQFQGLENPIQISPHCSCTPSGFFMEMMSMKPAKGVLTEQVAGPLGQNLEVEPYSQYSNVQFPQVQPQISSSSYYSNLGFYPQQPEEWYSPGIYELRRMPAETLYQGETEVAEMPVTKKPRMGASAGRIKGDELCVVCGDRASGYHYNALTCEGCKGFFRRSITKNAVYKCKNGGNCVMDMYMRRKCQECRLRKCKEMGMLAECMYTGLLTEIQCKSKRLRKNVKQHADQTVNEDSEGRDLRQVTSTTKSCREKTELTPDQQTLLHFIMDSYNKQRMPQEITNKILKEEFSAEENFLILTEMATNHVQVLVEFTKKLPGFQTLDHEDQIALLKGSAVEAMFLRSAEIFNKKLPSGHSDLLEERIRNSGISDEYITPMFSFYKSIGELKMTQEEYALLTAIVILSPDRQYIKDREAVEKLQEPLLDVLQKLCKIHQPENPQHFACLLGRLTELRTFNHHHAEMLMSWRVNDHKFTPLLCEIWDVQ

outcome, inactive:
C/C=C(\C)C(=O)OCC/C=C\CC
CN1CCCC1
CCO[Si](CCCN)(OCC)OCC
CCC(=O)OCc1ccc(OC)cc1
CCCCCC1CCCC(=O)O1 (stereo unspecified)
Cc1cc2nc3c(=O)[nH]c(=O)nc-3n(C[C@H](O)[C@H](O)[C@H](O)CO)c2cc1C
Cc1cc(-n2nc3ccc(Cl)cc3n2)c(O)c(C(C)(C)C)c1
c1ccc(CNc2ncnc3nc[nH]c23)cc1
CC(C)(C)NC(=O)[C@@H]1CN(Cc2cccnc2)CCN1C[C@@H](O)C[C@@H](Cc1ccccc1)C(=O)N[C@H]1c2ccccc2C[C@H]1O
Oc1cccc2ccccc12
Oc1ccc(Oc2ccccc2)cc1
CNC[C@H](O)[C@@H](O)[C@H](O)[C@H](O)CO
CCCCCC[C@@H](O)C/C=C\CCCCCCCC(=O)O

AC50, active:
COC(=O)[C@]1(C)CCC[C@@]2(C)[C@H]1CC=C1C=C(C(C)C)CC[C@@H]12 33 µM

target: Oxysterols receptor LXR-alpha (Homo sapiens) (UniProt Q13133); test: ATG_LXRa_TRANS: Attagene TRANS-FACTORIAL HepG2 Assay for human Liver X Receptor alpha (LXRa) (AID 2282980); conditions: HepG2 Attagene TRANS reporter, LXRa transactivation
How it was run: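 Transfect HepG2 with GAL4-UAS multiplex reporter constructs (TRANS format, chimeric receptor-GAL4); treat 24 h; extract RNA, reverse-transcribe, PCR-amplify, FAM-label, HpaI-digest; resolve fragments by capillary electrophoresis. Upward response vs DMSO.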

Sequence of Oxysterols receptor LXR-alpha (Homo sapiens) (Q13133 whole entry, looked up, the tested form may be a part): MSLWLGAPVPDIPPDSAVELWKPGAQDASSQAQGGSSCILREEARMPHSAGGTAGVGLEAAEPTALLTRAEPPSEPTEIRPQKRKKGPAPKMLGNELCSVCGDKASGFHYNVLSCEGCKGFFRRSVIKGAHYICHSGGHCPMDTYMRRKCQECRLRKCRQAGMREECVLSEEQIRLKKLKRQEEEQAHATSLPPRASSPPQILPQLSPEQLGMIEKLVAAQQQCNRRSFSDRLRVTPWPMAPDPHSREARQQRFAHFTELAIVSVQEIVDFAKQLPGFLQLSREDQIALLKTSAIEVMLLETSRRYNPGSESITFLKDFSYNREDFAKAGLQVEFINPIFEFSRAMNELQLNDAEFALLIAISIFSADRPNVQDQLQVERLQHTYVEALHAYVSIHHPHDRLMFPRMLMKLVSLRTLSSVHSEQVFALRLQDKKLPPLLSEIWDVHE

outcome, inactive:
CNC(=C[N+](=O)[O-])NCCSCc1csc(CN(C)C)n1
O=C1CCCCCCCCCCCCCC1
CCCCCCC(O)CCCCCCCCCCC(=O)OC (stereo unspecified)
COC(=O)c1ccccc1
O=C(O)/C=C/C(=O)O
C/C=C(\C)C(=O)OCC/C=C\CC
CN1CCCC1
CCO[Si](CCCN)(OCC)OCC
CCCCCCC1CCC(=O)O1 (stereo unspecified)
CCC(=O)OCc1ccc(OC)cc1
CCc1cc(C(N)=S)ccn1
COc1cccc(OC)c1C(=O)O
C=C1CC[C@H]2C[C@@H]1C2(C)C
CCCCCC1CCCC(=O)O1 (stereo unspecified)
COC(=O)[C@]1(C)CCC[C@@]2(C)[C@H]1CC=C1C=C(C(C)C)CC[C@@H]12
Cc1cc2nc3c(=O)[nH]c(=O)nc-3n(C[C@H](O)[C@H](O)[C@H](O)CO)c2cc1C
O=C(OCc1ccccc1)c1ccccc1
CCCCCCC1CCCC(=O)O1 (stereo unspecified)
c1ccc(CNc2ncnc3nc[nH]c23)cc1
NC(=O)c1ccc(N)cc1
CC(C)=CCOC(=O)c1ccccc1
CC(C)(C)NC(=O)[C@@H]1CN(Cc2cccnc2)CCN1C[C@@H](O)C[C@@H](Cc1ccccc1)C(=O)N[C@H]1c2ccccc2C[C@H]1O
C=CN1CCCCCC1=O
Oc1ccc(Oc2ccccc2)cc1
